Sampled rows, rich in hits. Any-hit rate of the full collection: about 3.4%.
FBW7 act = activators of human E3 ligase FBW7; normalized activity (activation), % at 26.1 µM; 650,000 compounds, 0.13% hits; Q969H0; AlphaScreen FBW7–phospho-cyclin E peptide binding, activator screen; in the data active means normalized activity above about 1.9%;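 further: purified mutant Fbw7 with reduced substrate affinity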
Target sequence (Q969H0 whole entry, looked up): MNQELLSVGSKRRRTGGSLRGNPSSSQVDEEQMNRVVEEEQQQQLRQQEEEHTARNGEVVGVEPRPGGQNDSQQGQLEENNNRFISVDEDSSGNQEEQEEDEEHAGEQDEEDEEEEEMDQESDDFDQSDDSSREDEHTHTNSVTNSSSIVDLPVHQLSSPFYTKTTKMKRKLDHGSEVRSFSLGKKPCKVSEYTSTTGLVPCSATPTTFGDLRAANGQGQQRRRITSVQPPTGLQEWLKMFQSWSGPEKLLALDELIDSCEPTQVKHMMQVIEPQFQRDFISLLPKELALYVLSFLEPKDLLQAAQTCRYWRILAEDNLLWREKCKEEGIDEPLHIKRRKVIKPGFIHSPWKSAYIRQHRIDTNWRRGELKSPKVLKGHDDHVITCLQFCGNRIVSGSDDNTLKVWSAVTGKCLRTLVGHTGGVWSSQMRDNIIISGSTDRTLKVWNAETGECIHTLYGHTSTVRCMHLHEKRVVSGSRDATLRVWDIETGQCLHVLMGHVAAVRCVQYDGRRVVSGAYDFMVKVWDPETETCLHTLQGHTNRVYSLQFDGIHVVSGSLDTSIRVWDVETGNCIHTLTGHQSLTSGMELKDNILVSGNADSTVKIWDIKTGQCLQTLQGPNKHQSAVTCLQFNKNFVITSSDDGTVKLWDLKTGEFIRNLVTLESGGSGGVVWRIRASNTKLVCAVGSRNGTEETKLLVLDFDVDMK
GPR151 activ = activates the human receptor GPR151 | Q8TDV0 | AID 1508602 | 650,000 compounds, 1% hits | activation, % at 11.2 µM | PathHunter beta-arrestin GPR151 cells, luminescence; in the data active means activation above about 4.9%;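 further: 0% = median of compound wells and 100% = cells with positive control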
TEAD-YAP inh = TEAD-YAP interaction inhibition; HEK-TIYL cells, TEAD-Gal4/YAP UAS-luciferase luminescence; inhibition, % at 9.12 µM; 640,000 compounds, 1.4% hits; AID 1259422; in the data active means inhibition above about 32%;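 further: 0% = median of test compound wells and 100% = reference inhibitor wells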
MITF primary = blocks human microphthalmia-associated transcription factor | AlphaScreen MITF homodimerization, bead proximity signal | inhibition, % at 2.6 µM | 650,000 compounds, 0.91% hits | AID 1259374; in the data active means inhibition above about 50%;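 further: 0% = vehicle wells with protein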
Numbers without * were called inactive.

SMILES | FBW7 act | GPR151 activ | TEAD-YAP inh | MITF primary
CC(=O)Nc1nc2c(C)cc(N)cc2s1 | 30* | 0 | -40 | 6
CCn1c(SCC(=O)c2ccc(C)cc2)nc2cccnc21 | 0 | 0 | -2 | -4
COc1ccc2nc(N3CCN(C(=O)C4CCCN4S(C)(=O)=O)CC3)sc2c1 (stereo not given) | 0 | 1 | 1 | -7
Nc1nnc(SCC(=O)N2N=C(c3ccc4ccccc4c3)CC2c2ccccc2)s1 (stereo not given) | 0 | -2 | 51* | 0
Cc1nc2c(C(=O)NCCC(C)C)cnn2c(C)c1Cc1ccccc1Cl | 0 | -1 | -7 | 11
CCOc1ccc(S(=O)(=O)Nc2cc(F)ccc2F)c2cccnc12 | 0 | 0 | -8 | -17
CCN(CC)c1nc(C)nc2sc(C(=O)Nc3ccc(Oc4ccccc4)cc3)c(C)c12 | 0 | 0 | -11 | -12
Nc1c(Br)cc(O)c2c1C(=O)c1ccccc1C2=O | 0 | 0 | 3 | 17
CCOc1cc(-c2nnc(SCC(=O)NCc3ccccc3)nc2-c2ccc(OC)c(OCC)c2)ccc1OC | 0 | 0 | 52* | 13
Cc1cnc(Nc2ccncn2)nc1NCc1cccc(C(F)(F)F)c1 | 0 | 0 | 29 | -6
Cc1ccc(C)c(C(=O)COC(=O)c2c(C)nc3ccccc3c2C(=O)OCC(=O)c2cc(C)ccc2C)c1 | 0 | 0 | 7 | -3
CCOC(=O)c1sc2nccc(N(C)C)c2c1N | 0 | 2 | -18 | 3
COc1cc2nc(NCCCN3CCCCC3)n3nc(-c4cccnc4)nc3c2cc1OC | 0 | 2 | 37* | 16
CN(Cc1cnn(C)c1)c1nncc(-c2ccc3ccccc3c2)n1 | 0 | 1 | -15 | 5
CN(Cc1ccccc1Cl)S(=O)(=O)c1cccc(Br)c1 | 0 | 0 | 3 | -2
CCc1ccccc1NC(=O)CN(C)C(=O)CCl | 0 | -2 | 79* | -1
COc1cccc(CN(CCCN(C)C)C(=O)Nc2ccc(-c3cn[nH]c3)cc2)c1 | 0 | -1 | 1 | 62*
O=C1Nc2ccccc2/C1=N/n1c(-c2ccccc2)nc2ccccc2c1=O | 0 | 0 | 32* | -3
Fc1ccccc1-c1nc(Nc2ccc3c(c2)OCCO3)c2ccccc2n1 | 1 | 1 | 7 | -12
COc1cc(Nc2nccn3c(-c4ccc(N(C)C)cc4)cnc23)cc(OC)c1OC | -1 | 3 | 55* | 13
COc1ccc(-c2cnn3c(N4CCC[C@H]4CO)ccnc23)cc1 | 0 | 0 | 57* | -5
CCOC(=O)c1cccc2c1N[C@@H](c1ccc(C(=O)O)cc1)[C@H]1CC=C[C@@H]21 | -1 | 0 | 8 | 76*
C=CCOC(=O)c1[nH]c2c(c1C)C(=O)CC(c1cc(OC)c(OC)c(OC)c1)C2 (stereo not given) | 0 | 0 | 43* | -4
C=CCN(c1ccccc1)S(=O)(=O)c1ccc(F)c(C(=O)NCCc2ccccc2)c1 | 0 | 0 | 35* | 2
COc1ccc(-c2nc3cc(N)ccc3o2)cc1 | 0 | -6 | 31 | -3
SMILES | FBW7 act | GPR151 activ | TEAD-YAP inh | MITF primary
COc1ccc2c(c1)c(C)c(C)n2CCc1ccc(C)nc1 | 0 | -2 | 50* | -6
COCCCNc1ncnc2scc(-c3ccccc3)c12 | 0 | 2 | 59* | 2
CC(C)(CO)Cn1c(=O)[nH]c2ncc(-c3cccc(NS(C)(=O)=O)c3)nc21 | 0 | 0 | -2 | 2
Nc1c(C(=O)N2CCOCC2)sc2nc(-c3ccccc3)cc(C(F)(F)F)c12 | 2.8* | -1 | -9 | 6
Cc1ccccc1OC(C)C(=O)Nc1ccc(C(N)=O)cc1 (stereo not given) | 0 | 1 | -7 | -7
COc1cccc(NC(=O)NCCCNc2nc3cc4c(cc3cc2C#N)OCO4)c1 | 0 | 0 | -4 | -2
CN(Cc1ncc[nH]1)C(=O)CC1C(=O)NCCN1CC1CCCCC1 (stereo not given) | 0 | 0 | 0 | 7
COc1cccc(N(CC(=O)Nc2ccc(Cl)cc2)S(C)(=O)=O)c1 | 0 | 0 | 9 | 10
Cc1ccc2c(c1)CCN2S(=O)(=O)c1ccc2oc(=O)ccc2c1 | 1 | -1 | -3 | 19
O=C(Nc1ccc(-c2nc3ccccc3s2)cc1)C1CC1 | 0 | -3 | 79* | 14
COc1cc([C@@H]2c3cc4c(cc3[C@H](O)[C@H]3COC(=O)[C@H]23)OCO4)cc(OC)c1OC | 0 | 4 | 43* | 4
Cn1c(=O)oc2cc(S(=O)(=O)N3CCc4ccccc43)ccc21 | 0 | 0 | 50* | 9
COc1ccccc1N(C=O)/C=C1\Sc2ccccc2C1=O | 0 | -2 | 55* | 0
CCOC(=O)C1=C(CSc2nc(C)c(C)c(C)c2C#N)OC(N)=C(C#N)C1c1ccccc1OC (stereo not given) | 0 | -2 | -5 | 12
Cc1ccccc1N=c1scc(-c2ccc3c(c2)NC(=O)CO3)n1Cc1ccco1 | 0 | 0 | 48* | 0
COc1cccc2c1OC(c1cccc(Cl)c1)N1N=C(c3ccc(C)o3)CC21 (stereo not given) | 0 | -1 | 41* | 5
Cc1ccc2oc(-c3ccc(Cl)c(NC(=O)Cc4ccccc4)c3)nc2c1 | 0 | -1 | 4 | 5
COc1ccc(NC(=O)c2ccc(NC(=O)CSc3cccc[n+]3[O-])cc2)cc1 | 0 | 1 | 9 | 5
CN1c2ccccc2N(C)C1c1cccc(O)c1 | 0 | 0 | 2 | 5
CCOC(=O)C1(CCOC)CCN(C(=O)C(c2ccccc2C)N(C)C)CC1 (stereo not given) | 0 | 0 | 2 | 0
CCOC(=O)CSCc1nc(-c2ccc(C)cc2)oc1C | 0 | 0 | 80* | -6
COc1ccc(Br)cc1CN1CCN(Cc2c[nH]c3ccccc23)CC1 | 0 | 1 | 13 | 30
Cc1ccccc1/C=N/NC(=O)c1cccc(Br)c1 | 0 | 1 | -16 | 0
COC(=O)c1cnc(Nc2ccc(OC)c(Cl)c2)c2ccccc12 | 2.4* | 0 | -13 | 9
COCc1c(C#N)c(Sc2nnc(N)s2)nc(C)c1[N+](=O)[O-] | 0 | -2 | -8 | 55*
SMILES | FBW7 act | GPR151 activ | TEAD-YAP inh | MITF primary
COc1ccc(Br)cc1CN1CCCCC1 | 0 | 1 | 5 | -2
c1ccc(Nc2nccn3c(-c4ccco4)cnc23)cc1 | 0 | -3 | 44* | 2
CCc1cc(-c2[nH]ncc2-c2ccc3c(c2)OCCO3)c(O)cc1OC | 0 | 1 | 63* | 9
COc1cc(/C=C/C(=O)c2ccccc2OC)ccc1OCC#N | 0 | 1 | 58* | 10
CC(C)=CCN1CCN(Cc2ccccc2Cl)CC1CCO (stereo not given) | 0 | -1 | 6 | 4
CCN1CCN(CCCOc2ccc(Cl)c(Cl)c2)CC1 | 0 | 1 | -12 | 28
CN(Cc1ccccc1)c1ccnc2c(-c3cccc(C(=O)O)c3)cnn12 | 0 | -4 | 89* | -14

High-throughput results deposited in PubChem BioAssay by The Scripps Research Institute Molecular Screening Center.
